Data taken from PubChem BioAssay (Tox21).
Values without a mark were called inactive. Results filed as inconclusive are left out. A call without a number means that no potency is given here. Calls of active or inactive are those of the source. Unless noted, the call rests on the fitted dose curve; in most records, active means well fitted curve in the direction sought with a large enough effect in the repeat runs; inconclusive means weak or mixed curves; inactive means no such curve, though single readings can be large; an effect the other way counts as inactive or inconclusive.

How the values were obtained:
[1] = qHTS assay to identify small molecule agonists of the hypoxia (HIF-1) signaling pathway - cell viability counter screen (AID 1224844; calls by dose curve; further: nearly all actives have a fitted effect of over 50% in size; further: potency means the concentration at half of the fitted maximal effect)
Procedure, shortened: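 Viability counter screen: HRE-bla ME-180 cells plated 5 hrs before compound addition, treated 17 hrs at 37C and 5% CO2, then CellTiter-Glo added after the FRET reporter read; luminescence after 30 min.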

[2] = qHTS assay to identify small molecule agonists of H2AX (AID 1224845; active means well fitted activation curve with a large enough effect in the signal ratio in the repeat runs, not every such curve was filed as active; the % refers to the signal ratio; further: potency means the concentration at half of the fitted maximal effect)
Procedure, shortened: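 Wild-type CHO-K1 cells plated overnight, then exposed 3 hr at 37C to compounds at 15 concentrations (0.76% DMSO). Lysed, then HTRF anti-pH2AX(S139)-cryptate/anti-H2AX-d2 detection after 24 hr at room temperature; emissions 665 and 620 nm.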

[3] = qHTS assay to identify small molecule agonists of H2AX - cell viability counter screen (AID 1224847; calls by dose curve; further: nearly all actives have a fitted effect of over 30% in size; further: potency means the concentration at half of the fitted maximal effect)
Procedure, shortened: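 CHO-K1 wt, 1000 cells/well, o/n 37C; cpds 15 conc, 3 h 37C, 0.76% DMSO; CellTiter-Glo, 30 min RT, luminescence.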

[4] = qHTS RealTime-Glo MT Cell Viability Assay in HepG2 cells - 24 hour (AID 1224867); further: nearly all actives have a fitted effect of over 50% in size
Procedure, shortened: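 qHTS, HepG2, 600 cells/well, RealTime-Glo (NanoLuc + prosubstrate) added with cells; 5 h preincubation; DMSO compound addition; 37 C; luminescence at 0/8/16/24/32/40 h.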

[5] = qHTS RealTime-Glo MT Cell Viability Assay in HEK293 cells - 32 hour (AID 1224868); further: nearly all actives have a fitted effect of over 50% in size; further: potency means the concentration at half of the fitted maximal effect
Procedure, shortened: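 Assay medium contained NanoLuc luciferase plus cell-permeant prosubstrate, added with HEK293 cells at 600 cells/well. After 5 h at 37 C/5% CO2 compounds were added; plates stayed at 37 C for 40 h with serial luminescence reads.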

[6] = A CellTox Green Cytotoxicity Assay to monitor cytotoxicity in HEK293 cells - 0 hour (AID 1224869); further: nearly all actives have a fitted effect of over 50% in size
Procedure, shortened: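 Dead-cell fluorescence measured kinetically: asymmetric cyanine dye, HEK293, 600 cells/well, 5 h settle, 23 nL cpd/DMSO, 37 C, reads 0–40 h every 8 h.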

[7] = qHTS RealTime-Glo MT Cell Viability Assay in HepG2 cells - 40 hour (AID 1224870); further: nearly all actives have a fitted effect of over 50% in size
Procedure, shortened: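 HepG2 cells mixed with RealTime-Glo MT reagents (NanoLuc plus cell-permeant prosubstrate) were seeded at 600 cells/well, incubated 5 h at 37 C/5% CO2, then pinned with compounds in DMSO; nonlytic luminescence tracked viability during 40 h treatment.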

[8] = qHTS assay to identify small molecule antagonists of the estrogen related receptor (ERR) signaling pathway from Tox21 library (AID 1224848); further: nearly all actives have a fitted effect of over 50% in size; further: potency means the concentration at half of the fitted maximal effect
Procedure, shortened: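 First, 2,000 ERR cells per well were plated and held 6 h at 37 C/5% CO2. Next, compounds in DMSO were pinned in and left 18 h at 37 C. Finally, ONE-Glo was added and luminescence read after 30 min at room temperature.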

[9] = qHTS assay to identify small molecule agonists of the estrogen related receptor (ERR) signaling pathway from Tox21 library (AID 1224849; calls by dose curve; further: nearly all actives have a fitted effect of over 15% in size); details: ERR reporter cell line, ONE-Glo luciferase, 18 h; at 92.4 µM (top of the series) unless noted
Procedure, shortened: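 Quantitative HTS in agonist format: NTP ERR cell line, compounds transferred in DMSO after 6 h plating, 18 h incubation at 37 C, ONE-Glo luminescence endpoint.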

[10] = qHTS assay to identify small molecule agonists of the hypoxia (HIF-1) signaling pathway (AID 1224846; active means well fitted activation curve with a large enough effect in the signal ratio in the repeat runs, not every such curve was filed as active; the % refers to the signal ratio)
Procedure, shortened: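 Agonist mode reporter screen. ME-180 cells stably expressing bla under HRE control received test compounds in DMSO for 17 hrs (37C, 5% CO2), and beta-lactamase activity was then detected with the CCF4-AM FRET substrate.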

Row | SMILES | Potency [1] | Potency [2] | Potency [3] | Potency [4] | Potency [5] | Potency [6] | Potency [7] | Potency [8] | activity change, positive = activation [9] | outcome [10]
1 | C[C@]12CC[C@H]3[C@@H](CC=C4C[C@@H](O)CC[C@@]43C)[C@@H]1CC[C@@H]2O | inactive | inactive | inactive | inactive | inactive | inactive | inactive |  |  | 
2 | C=CCC1=C(C)[C@@H](OC(=O)[C@@H]2[C@@H](C=C(C)C)C2(C)C)CC1=O | 54.9 µM (active) | 56.6 µM (active) | 50.5 µM (active) |  | 13.8 µM (active) |  | inactive | 21.7 µM (active) | -64.6% | 
3 | O=C(Nc1ccccc1)c1ccccc1I | inactive | inactive |  | inactive | inactive | inactive | inactive |  |  | inactive
4 | C1CCC(C2CCCCC2)CC1 | 21.9 µM (active) | inactive | inactive | inactive |  | inactive | inactive | inactive | -6.98% | 
5 | C[C@@H]1CN(C2CCC(C#N)(c3ccc(F)cc3)CC2)CC[C@]1(C(=O)O)c1ccccc1 (stereo partly drawn) | inactive | inactive | inactive | inactive | inactive | inactive | inactive | inactive | 0.0799% [at 42.5 µM] | 
6 | CC(Oc1ccc(Oc2ncc(C(F)(F)F)cc2Cl)cc1)C(=O)O (stereo not drawn) | 15.5 µM (active) | inactive | inactive | inactive | inactive | inactive | inactive |  | -29.5% | 
7 | CNC(=O)Oc1cccc(C(C)C)c1 | inactive | inactive |  | inactive | inactive | inactive | inactive |  |  | inactive
8 | O=[N+]([O-])c1cccc2c([N+](=O)[O-])cccc12 | inactive | inactive |  | inactive | 49.2 µM (active) |  | inactive | 30.8 µM (active) | -66% | inactive
9 | COP(=S)(OC)Oc1ccc(S(N)(=O)=O)cc1 | inactive | inactive | inactive |  | inactive | inactive | inactive |  |  | inactive
10 | CC(C(O)c1ccccc1)N(C)C/C=C/c1ccccc1 (stereo not drawn) | inactive | inactive |  | inactive |  | inactive | inactive |  |  | inactive
11 | O=[N+]([O-])c1ccc(CBr)cc1 | 24.2 µM (active) | inactive | inactive | inactive | inactive | inactive | inactive |  |  | 
12 | [Cl][Sn]([Cl])([Cl])[Cl] | inactive | inactive | inactive | inactive |  |  | inactive |  |  | inactive
13 | CN1CCN(C(=O)O[C@H]2c3nccnc3C(=O)N2c2ccc(Cl)cn2)CC1 | inactive | inactive | inactive | inactive | inactive | inactive | inactive |  |  | 
14 | O=C(Nc1ccccc1)N(Cc1ccc(Cl)cc1)C1CCCC1 | inactive | inactive |  |  | 24.5 µM (active) | inactive | inactive | 54.5 µM (active) | -60.6% | inactive
15 | CC(COc1ccc(Oc2ccccc2)cc1)Oc1ccccn1 (stereo not drawn) | inactive | inactive |  | inactive |  |  | inactive | inactive | 0.411% | inactive
16 | COc1cc(OC)nc(Oc2cccc(Oc3nc(OC)cc(OC)n3)c2C(=O)O)n1 | inactive | inactive |  | inactive | inactive |  | inactive |  |  | inactive
17 | OC(c1ccccc1)(c1ccccc1)C1CCNCC1 | inactive | inactive | inactive | inactive | inactive | inactive | inactive |  |  | 
18 | O=C1OC(=O)C2C1C1(Cl)C(Cl)=C(Cl)C2(Cl)C1(Cl)Cl (stereo not drawn) |  | inactive | inactive | inactive | inactive | inactive | inactive |  |  | inactive
19 | CC(CC(C#N)(c1ccccc1)c1ccccc1)N(C)C (stereo not drawn) |  | inactive | inactive | inactive |  | inactive | inactive |  |  | inactive
20 | O=C1OC(CCN2CCCCC2)OC1(c1ccccc1)c1ccccc1 (stereo not drawn) | inactive |  | inactive | inactive | inactive | inactive | inactive |  |  | inactive
21 | Nc1cc(Cl)ccc1O | inactive |  | inactive | inactive | inactive |  | inactive |  |  | inactive
22 | COc1cccc2c1cc([N+](=O)[O-])c1c(C(=O)O)cc3c(c12)OCO3 | 54.9 µM (active) |  | inactive | inactive | 2.45 µM (active) | inactive | inactive | 4.86 µM (active) | -37.1% | 
23 | C(CCOCC1CO1)COCC1CO1 (stereo not drawn) |  | inactive | inactive | inactive |  | inactive | inactive |  |  | 
24 | CC(C)CP(=S)(S)CC(C)C |  | inactive | inactive | inactive | inactive | inactive | inactive |  |  | inactive
25 | CCOC(=O)C(c1c(O)c2ccccc2oc1=O)c1c(O)c2ccccc2oc1=O |  | inactive |  | inactive | inactive | inactive | inactive |  |  | 
26 | c1cc[c]([Hg][c]2ccccc2)cc1 | 49 µM (active) |  | inactive | inactive | 30.9 µM (active) | inactive | inactive |  |  | 
27 | CS(=O)(=O)c1cc(C(F)(F)F)ccc1C(=O)c1cnoc1C1CC1 | inactive |  | inactive | inactive | inactive | inactive | inactive | inactive | 9.23% | inactive
